Screening results deposited in PubChem by several laboratories.
GRK2 aptamer HTS – blocks RNA aptamer binding to human GRK2; 330,000 tested, 0.59% active; P25098; inhibition of aptamer binding, % at 10 µM; bead flow cytometry, FAM-aptamer displacement from GRK2;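 active = inhibition of aptamer binding above 40%, roughly 3 SD of noise, on plates passing a quality check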;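 note: median bead fluorescence of bound FAM aptamer so fluorescent compounds give negative values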
PREPL inhibitor – inhibitors of human prolyl oligopeptidase-like enzyme PREPL; Q4J6C6; recombinant PREPL, fluorescence polarization activity-based probe; inhibition, % at 5.96 µM; 320,000 tested, 0.68% active; AID 2751;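 note: 0% = enzyme with DMSO and 100% = wells lacking enzyme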
DSG3 Ab inh – blocks pemphigus antibody binding to human desmoglein-3; AID 588358; DSG3-coupled beads, scFv-anti-DSG3-GFP binding, flow cytometry; active compounds read low; binding (percent of control), % at 10 µM; 310,000 tested, 0.48% active;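 active = binding more than 3 SD below its plate's average and above zero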;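 note: hits lower antibody fragment binding to DSG3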
VLA-4 inh – inhibition in a human VLA-4 binding assay; VLA-4 expressing cells, ligand binding flow cytometry; inhibition, % (about 7 µM as worked out from the volumes in the protocol); 330,000 tested, 0.2% active; in the data active = inhibition above about 50%
JMJD2C inh – blocks human GASC-1 demethylase activity; inhibition, % at 2.35 µM; 330,000 tested, 0.069% active; AID 2099; GST-JMJD2C(1-420) H3K9me3 demethylation, DELFIA europium; Q9H3R0;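 active = more than half of a compound's replicate wells show inhibition beyond 50%, single wells judged on their own value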;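 note: signal counts dimethyl H3K9 product captured on neutravidin plate; 0% = median of DMSO wells and 100% = 0.3 times that DMSO median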
Target sequence (Q9H3R0 1-420 limits assumed): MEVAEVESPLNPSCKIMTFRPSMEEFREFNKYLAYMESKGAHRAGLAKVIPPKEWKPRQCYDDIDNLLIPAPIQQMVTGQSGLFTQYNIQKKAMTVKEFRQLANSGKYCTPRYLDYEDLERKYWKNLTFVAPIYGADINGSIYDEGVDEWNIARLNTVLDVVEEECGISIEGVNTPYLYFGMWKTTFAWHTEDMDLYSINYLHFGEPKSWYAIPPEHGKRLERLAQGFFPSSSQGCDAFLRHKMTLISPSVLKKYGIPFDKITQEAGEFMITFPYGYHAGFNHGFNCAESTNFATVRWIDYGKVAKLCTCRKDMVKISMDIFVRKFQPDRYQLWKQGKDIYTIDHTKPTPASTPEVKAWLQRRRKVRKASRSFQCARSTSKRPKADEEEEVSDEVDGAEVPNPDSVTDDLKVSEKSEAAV
PREPL confirm – human PREPL inhibition, confirmation | shares compounds with PREPL inhibitor | recombinant PREPL, fluorescence polarization activity probe | inhibition, % at 5.96 µM | 2,000 tested, 67% active | AID 2803;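 note: 0% = protein with DMSO and 100% = wells lacking protein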
* = called active by the depositor. Only some compounds are listed: those with a hit (about 1.6% of all), similar ones and a draw of the others. Cut-off read from the data, not from the text of the source, unless noted: active = inhibition above about 43%; inactive = the rest.

`C[C@@H]1CN([C@H](C)CO)C(=O)CCCn2nncc2CO[C@H]1CN(C)Cc1ccc(-c2ccccc2)cc1` gave DSG3 Ab inh 109.
c1cncc(N=c2scc(-c3cccc4ccccc34)n2CCCn2ccnc2)c1 was read as GRK2 aptamer HTS 3, PREPL inhibitor 53*, DSG3 Ab inh 102, VLA-4 inh 0, JMJD2C inh -4 and PREPL confirm 54*.
For CSc1ccccc1NC(=O)CN(C)C(=O)Cn1c(=O)oc2ccccc21 the results were GRK2 aptamer HTS 0, PREPL inhibitor -4, DSG3 Ab inh 100, VLA-4 inh -4 and JMJD2C inh 0.
Screening COc1ccc(C2CC(C)(c3ccc(OC)cc3)Nc3ccccc3N2)cc1 (stereo not drawn) returned GRK2 aptamer HTS 2, PREPL inhibitor 45*, DSG3 Ab inh 98, VLA-4 inh 7, JMJD2C inh -1 and PREPL confirm 39.
Nc1nn(-c2ccccc2)c(N)c1N=Nc1cccc(F)c1 was read as GRK2 aptamer HTS 1, PREPL inhibitor 65*, DSG3 Ab inh 99, VLA-4 inh 11, JMJD2C inh 0 and PREPL confirm 60*.
`O=C(CCC(=O)N1CCOc2ccccc21)N1CCCCC1` gave GRK2 aptamer HTS 1, PREPL inhibitor -2, DSG3 Ab inh 95, VLA-4 inh -8 and JMJD2C inh -16.
Screening Nc1cc(Cl)ccc1N1CCCC1 returned GRK2 aptamer HTS 0, PREPL inhibitor 15, DSG3 Ab inh 91, VLA-4 inh -6 and JMJD2C inh -3.
For O=C(c1ccccc1-c1ncc[nH]1)N1CCCC(Nc2ccc(F)cc2)C1 (stereo not drawn) the results were GRK2 aptamer HTS 0, PREPL inhibitor 27, DSG3 Ab inh 106, VLA-4 inh 4 and JMJD2C inh 1.
C#CCOCCOCCOCCNc1nc(N2CCN(C(=O)[C@H]([C@@H](C)CC)n3cc([C@@H](N)CO)nn3)CC2)nc(N2CCN(C(=O)[C@H](Cc3cc4ccccc4[nH]3)n3cc([C@@H](N)C(C)CC)nn3)CC2)n1 (stereo partly drawn) was read as GRK2 aptamer HTS 0, PREPL inhibitor 48*, VLA-4 inh -5, JMJD2C inh 2 and PREPL confirm 49*.
Screening CC(=O)Nc1ccc(S(=O)(=O)N2CCN(Cc3csc(C)n3)CC2)cc1 returned GRK2 aptamer HTS 0, PREPL inhibitor 4, DSG3 Ab inh 118, VLA-4 inh 5 and JMJD2C inh 7.
Cc1nc2nc(SCC(=O)NCCCN3CCCCCC3)nn2c(C)c1Cc1ccccc1 was read as GRK2 aptamer HTS 0, PREPL inhibitor 43*, DSG3 Ab inh 104, VLA-4 inh 9, JMJD2C inh 8 and PREPL confirm 37.
Screening COc1ccc(C(CNC(=O)C(CC(C)C)NS(=O)(=O)c2ccc(C)cc2)N2CCOCC2)cc1 (stereo not drawn) returned GRK2 aptamer HTS 0, PREPL inhibitor 4, DSG3 Ab inh 96, VLA-4 inh 16 and JMJD2C inh 5.
`C#CCOCCOCCOCCNc1nc(N2CCN(C(=O)CCCCCCCCCCNC(=O)[C@H](CCCCN)n3cc(CCCC(=O)O)nn3)CC2)nc(N2CCN(C(=O)CCCCCCCCCCNC(=O)[C@H](CCCN=C(N)N)n3cc(C[C@@H](C)CC)nn3)CC2)n1` gave GRK2 aptamer HTS 0, PREPL inhibitor 44*, DSG3 Ab inh 130, VLA-4 inh -15, JMJD2C inh 6 and PREPL confirm 35.
Screening COc1cc2[nH]c3c(N4CCN(c5ccc(Cl)cc5)CC4)ncnc3c2cc1OC returned GRK2 aptamer HTS 0, PREPL inhibitor 95*, DSG3 Ab inh 122, VLA-4 inh 15, JMJD2C inh 1 and PREPL confirm 75*.
Screening CCOC(=O)c1ccc2ncc(C(=O)OCC)c(Nc3ccc(N4CCOCC4)cc3)c2c1 returned GRK2 aptamer HTS 3, PREPL inhibitor 45*, DSG3 Ab inh 112, VLA-4 inh -1, JMJD2C inh -6 and PREPL confirm 42.
`COc1ccc(N2CCN(c3ccc4nnc(CCC(=O)Nc5ccc(C)cc5)n4n3)CC2)cc1` gave GRK2 aptamer HTS 0, PREPL inhibitor 59*, DSG3 Ab inh 100, VLA-4 inh 18, JMJD2C inh 4 and PREPL confirm 60*.
COc1ccc(N2CCN(c3nc4c(c(=O)n(C)c(=O)n4C)n3Cc3ccccc3)CC2)cc1 was read as GRK2 aptamer HTS 0, PREPL inhibitor 50*, DSG3 Ab inh 102, VLA-4 inh -18, JMJD2C inh -6 and PREPL confirm 57*.
Screening CCOc1ccc(/C=N/NC(=O)CNC(=O)c2ccc(S(=O)(=O)N3CCOCC3)cc2)cc1 returned GRK2 aptamer HTS 0, PREPL inhibitor -2, DSG3 Ab inh 103, VLA-4 inh -2 and JMJD2C inh 7.
For O=[N+]([O-])c1cccc(COc2ncnc3cc([N+](=O)[O-])ccc23)c1 the results were GRK2 aptamer HTS 3, PREPL inhibitor 47*, DSG3 Ab inh 112, VLA-4 inh -2, JMJD2C inh -11 and PREPL confirm 36.
For O=C(Nc1ccc2nc(-c3ccco3)c(-c3ccco3)nc2c1)N1CCN(c2ccccn2)CC1 the results were GRK2 aptamer HTS 8, PREPL inhibitor 74*, DSG3 Ab inh 108, VLA-4 inh -11, JMJD2C inh 17 and PREPL confirm 38.
Screening CC(C)C[C@@H](CO)N1CCN(CCCc2ccccc2)CCC1=O returned GRK2 aptamer HTS 2, PREPL inhibitor 16, DSG3 Ab inh 95, VLA-4 inh -9 and JMJD2C inh -2.
For O=C(Nc1ccc(N2CCN(C(=O)c3ccccc3)CC2)cc1)c1cc2ccccc2o1 the results were GRK2 aptamer HTS 0, PREPL inhibitor 45*, DSG3 Ab inh 83, VLA-4 inh 5, JMJD2C inh 4 and PREPL confirm 36.
`CCN(CC(=O)Nc1cccc(OC)c1)CC(=O)Nc1cccc2ccccc12` gave GRK2 aptamer HTS 5, PREPL inhibitor 18, DSG3 Ab inh 112, VLA-4 inh -1 and JMJD2C inh 3.
COc1cccc(N2CCN(c3ncnc4c3[nH]c3ccccc34)CC2C)c1 (stereo not drawn) was read as GRK2 aptamer HTS 3, PREPL inhibitor 46*, VLA-4 inh -14, JMJD2C inh -9 and PREPL confirm 46*.
For N#Cc1ccc(-c2ccc(F)cc2)nc1Oc1ccccc1 the results were GRK2 aptamer HTS 4, PREPL inhibitor -20, DSG3 Ab inh 83, VLA-4 inh -1 and JMJD2C inh -2.
For COc1cccc(N2CCN(c3ncnc4c3[nH]c3ccc(F)cc34)CC2C)c1 (stereo not drawn) the results were GRK2 aptamer HTS 0, PREPL inhibitor 49*, DSG3 Ab inh 103, VLA-4 inh -19, JMJD2C inh 6 and PREPL confirm 47*.
For Nc1nn(-c2ccccc2)c(N)c1N=Nc1ccc2c(c1)OCO2 the results were GRK2 aptamer HTS 0, PREPL inhibitor 60*, DSG3 Ab inh 98, VLA-4 inh -8, JMJD2C inh -6 and PREPL confirm 60*.
